Inconclusive results are not listed. Activity calls are given as the source filed them. The call rests on the fitted dose curve; in most records, active means well fitted curve in the direction sought with a large enough effect; inconclusive means small, poorly fitted or top-dose-only effect, or another doubt; inactive means no such curve, though single readings can be large; an effect the other way counts as inactive or inconclusive.

Experiment [1] can be described thus: Quantitative High-Throughput drug screen in 47 multiple myeloma cell lines against the NCATS MIPE library collection: FR4_PLB cell viability assay (AID 1918924; further: nearly all actives have a fitted effect of over 35% in size; further: potency means the concentration at half of the fitted maximal effect). The gist of the method:
(§1)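 Steps: seed 500 cells per well; pin-transfer MIPE 4.0 library; incubate 48 h at 37C, 5% CO2, humidified; add CellTiter-Glo, 5 min room temperature; read luminescence.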

Experiment [2] can be described thus: Quantitative High-Throughput drug screen in 47 multiple myeloma cell lines against the NCATS MIPE library collection: Delta47_JCRB cell viability assay (AID 1918925; further: nearly all actives have a fitted effect of over 45% in size; further: potency means the concentration at half of the fitted maximal effect). The gist of the method:
(§2)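 Inhibition of cell viability is measured here. Each line was plated at 500 cells per well, treated with MIPE 4.0 drugs, kept 48 hours at 37C, then assayed for ATP content by CellTiter-Glo luminescence.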

Experiment [3] in a line: Quantitative High-Throughput drug screen in 47 multiple myeloma cell lines against the NCATS MIPE library collection: EJM_DSMZ cell viability assay (AID 1918926; further: nearly all actives have a fitted effect of over 30% in size; further: potency means the concentration at half of the fitted maximal effect). The gist of the method:
as §2

A short description of experiment [4]: Quantitative High-Throughput drug screen in 47 multiple myeloma cell lines against the NCATS MIPE library collection: ARP1_JJKsccF8 cell viability assay (AID 1918928; further: nearly all actives have a fitted effect of over 40% in size; further: potency means the concentration at half of the fitted maximal effect). The method, boiled down: (§3)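 Viability screen: myeloma cells (500/well) incubated 48 h at 37 °C, humidified 5% CO2, with pinned library compounds; CellTiter-Glo added, luminescence read; DMSO wells set 100%, medium-only wells 0%.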

Experiment [5] can be described thus: Quantitative High-Throughput drug screen in 47 multiple myeloma cell lines against the NCATS MIPE library collection: Karpas620_DSMZ cell viability assay (AID 1918959). Further: nearly all actives have a fitted effect of over 30% in size. The gist of the method: as §1
The nature of experiment [6]: Quantitative High-Throughput drug screen in 47 multiple myeloma cell lines against the NCATS MIPE library collection: JIM1_ECACC cell viability assay (AID 1918964; further: potency means the concentration at half of the fitted maximal effect). The method, boiled down:
as §2

Experiment [7] in a line: Quantitative High-Throughput drug screen in 47 multiple myeloma cell lines against the NCATS MIPE library collection: JJN3_DSMZ cell viability assay (AID 1918966; further: nearly all actives have a fitted effect of over 50% in size; further: potency means the concentration at half of the fitted maximal effect). The method, boiled down:
as §2

Experiment [8] in a line: Quantitative High-Throughput drug screen in 47 multiple myeloma cell lines against the NCATS MIPE library collection: H1112_PLB cell viability assay (AID 1918967; further: nearly all actives have a fitted effect of over 30% in size; further: potency means the concentration at half of the fitted maximal effect). The method, boiled down: as §2
The target in experiment [9] is Luciferin 4-monooxygenase (Photinus pyralis) (UniProt P08659). The experiment is described as follows: Primary firefly luciferase (FLuc) qHTS assay for identification of artifact compounds. (AID 1845220). Further: nearly all actives have a fitted effect of over 60% in size. Further: potency means the concentration at half of the fitted maximal effect. The gist of the method: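 D-luciferin and ATP (10 uM each, final) in Tris acetate buffer pH 7.6 were incubated with compounds for 15 min at room temperature. The reaction was started with 10 nM Photinus pyralis luciferase and luminescence read after 5 min. Percent inhibition was fitted to a 4-parameter Hill equation.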

A short description of experiment [10]: Primary fluorescence-based thiol-reactive (MSTI) qHTS assay for identification of artifact compounds. (AID 1845221).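 Further: thiol-reactive compounds lower the probe fluorescence signal; nearly all actives have a fitted effect of over 65% in size.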 The gist of the method: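 One-hour, room-temperature, dark incubation of compound with 4 uM MSTI in PBS (pH 7.4, 2% DMSO) precedes a fluorescence read at 525 nm excitation, 598 nm emission; Hill-equation fitting yields concentration-response values.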
For orientation: In qHTS, concentration-response curves come from the screen itself.

Experiment [11] deals with Nanoluciferase (engineered Oplophorus gracilirostris luciferase). The experiment can be described thus: Primary Nanoluciferase (NLuc) qHTS assay for identification of artifact compounds. (AID 1845222). The method, boiled down: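 Diluted conditioned medium from NLuc-expressing S16 cells treated with compounds for 15 min at room temperature, then Nano-Glo substrate added; luminescence read after 5 min. Percent inhibition versus no-enzyme and DMSO controls fitted to 4-parameter Hill equation.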

Experiment [12] can be described thus: Primary redox qHTS assay for identification of artifact compounds. (AID 1845223). The method, boiled down:
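Redox-cycling detection via DTT (250 uM final) oxidation coupled to Amplex Red (25 uM)/HRP (250 mU/mL) in HBSS. 15 min preincubation plus 30 min after DTT, room temperature. Ex/Em 525/598 nm; 4-parameter Hill fit against DMSO and 10 uM DA3003.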

Experiment [13] in a line: Quantitative High-Throughput drug screen in 47 multiple myeloma cell lines against the NCATS MIPE library collection: ARD_JJKsccE7 cell viability assay (AID 1918929; further: potency means the concentration at half of the fitted maximal effect). The method, boiled down: as §2
Experiment [14] can be described thus: Quantitative High-Throughput drug screen in 47 multiple myeloma cell lines against the NCATS MIPE library collection: KMM1_JCRB cell viability assay (AID 1918960). Further: nearly all actives have a fitted effect of over 30% in size. Further: potency means the concentration at half of the fitted maximal effect. The method, boiled down: as §3
Experiment [15] can be described thus: Quantitative High-Throughput drug screen in 47 multiple myeloma cell lines against the NCATS MIPE library collection: KHM11_PLB cell viability assay (AID 1918962). Further: nearly all actives have a fitted effect of over 35% in size. Further: potency means the concentration at half of the fitted maximal effect. The method, boiled down: as §1
The nature of experiment [16]: Quantitative High-Throughput drug screen in 47 multiple myeloma cell lines against the NCATS MIPE library collection: INA6_PLB cell viability assay (AID 1918965; further: nearly all actives have a fitted effect of over 55% in size; further: potency means the concentration at half of the fitted maximal effect). The method, boiled down:
(§4)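 CellTiter-Glo luminescence (ATP) after 48 h compound exposure, 37C/5% CO2; 500 cells/well; MIPE 4.0 approved/investigational drugs pinned in; DMSO = 100%, media only = 0% viability.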

Experiment [17] is described as follows: Quantitative High-Throughput drug screen in 47 multiple myeloma cell lines against the NCATS MIPE library collection: JIM3_ECACC cell viability assay (AID 1918963; further: nearly all actives have a fitted effect of over 35% in size; further: potency means the concentration at half of the fitted maximal effect). The gist of the method:
as §1

A short description of experiment [18]: Quantitative High-Throughput drug screen in 47 multiple myeloma cell lines against the NCATS MIPE library collection: AMO1_DSMZ cell viability assay (AID 1918927; further: nearly all actives have a fitted effect of over 30% in size; further: potency means the concentration at half of the fitted maximal effect). The gist of the method:
as §2

Experiment [19] is described as follows: Quantitative High-Throughput drug screen in 47 multiple myeloma cell lines against the NCATS MIPE library collection: Karpas417_ECACC cell viability assay (AID 1918961). Further: potency means the concentration at half of the fitted maximal effect. To be noted: Karpas417 myeloma viability, CellTiter-Glo ATP luminescence, 48 h; viability (% of DMSO): at 45.8 µM (top of the series). The gist of the method: as §4

For the molecule `N=C1SC(=Cc2ccc(-c3ccc4c(c3)C(=O)NC4=O)o2)C(=O)N1c1ccc(Br)cc1`, the Potency in experiment [1] is 3.32 µM (active); in experiment [3] it was 4.18 µM (active); in experiment [4], 3.32 µM (active); in experiment [7], 2.96 µM (active). Further, the Potency result in experiment [2], in experiment [5], in experiment [6] and in experiment [8] was “inactive” each time.

Take `COc1ccc(-c2nc3ccc(C4=NNC(=O)CC4C)cc3[nH]2)cc1` (stereo not given): the Potency in [9] was 10.7 µM (active). For the same molecule, the Potency result in experiment [10], in experiment [11], in experiment [1], in [3], in experiment [4] and in experiment [13] was “inactive” each time. The Potency result in experiment [5], in experiment [14], in experiment [6] and in experiment [7] was “inactive” in each case. For the same molecule, the outcome in [12] was inactive.

On to `CNC(=O)c1c(-c2ccc(F)cc2)oc2cc(N(CCO)S(C)(=O)=O)c(C3CC3)cc12`, for which the Potency result in experiment [9], in [10] and in experiment [11] was “inactive” throughout. Further, in experiment [12], the molecule was called inactive. In addition, in experiment [1], the Potency is 23.5 µM (active).

Turning to `Cc1cc(-c2ncc(CC(=O)Nc3ccc(-c4cnccn4)cn3)cc2C)ccn1`, the Potency result in experiment [9], in [10] and in [11] was “inactive” throughout. Also, the result in experiment [12] was inactive. Also, the Potency is 14.8 µM (active) in [2]; 9.35 µM (active) in experiment [13]; 14.8 µM (active) in experiment [15]; 10.5 µM (active) in [16]; 6.62 µM (active) in [7].

For the molecule `CC[C@H]1OC(=O)[C@H](C)[C@@H](O[C@H]2C[C@@](C)(OC)[C@@H](O)[C@H](C)O2)[C@H](C)[C@@H](O[C@@H]2O[C@H](C)C[C@H](N(C)C)[C@H]2O)[C@](C)(O)C[C@H](C)C(=NOCOCCOC)[C@H](C)[C@@H](O)[C@]1(C)O`, the Potency result in experiment [1], in [2], in experiment [3], in experiment [4], in experiment [5] and in experiment [14] was “inactive” in each case. In addition, the Potency entry in [15], in experiment [6] and in experiment [8] was “inactive” throughout. Besides, the Potency in [7] is 13.2 µM (active).

On to `CC(C)=CCCC(C)=CCCC(C)=CCCC(C)=CCCC(C)=CCCC(C)=CCCC(C)=CCCC(C)=CCCC(C)=CCO`, for which the Potency result in experiment [1], in [2], in experiment [3], in experiment [4], in experiment [13] and in experiment [5] was “inactive” each time. Also, the Potency result in experiment [14], in experiment [17], in [16] and in experiment [8] was “inactive” in each case.

As for `CCOC(=O)N1CCN([N+]([O-])=NOc2cc(ON=[N+]([O-])N3CCN(C(=O)OCC)CC3)c([N+](=O)[O-])cc2[N+](=O)[O-])CC1`, the Potency was 4.69 µM (active) in [1]; 4.69 µM (active) in experiment [2]; 2.64 µM (active) in [3]; 0.0526 µM (active) in [13]; 6.62 µM (active) in experiment [15]; 9.35 µM (active) in experiment [17]. Besides, the Potency in experiment [7] was 2.96 µM (active); in experiment [8], 5.9 µM (active). In addition, in [18], the Potency result was “inactive”.

With `CC=C1C2C=C(C)CC1(N)c1ccc(=O)[nH]c1C2` (stereo not given), the Potency entry in [1], in experiment [2], in experiment [3], in experiment [18], in [13] and in experiment [5] was “inactive” in each case. The Potency entry in experiment [14], in experiment [15], in experiment [17], in [7] and in experiment [8] was “inactive” in each case.

In the case of `C[C@@]1(C(=O)Nc2ccc(F)nc2)CCCN1c1nc(Nc2cc(C3CC3)[nH]n2)c2cccn2n1`, the Potency result in [9] and in [11] was “inactive” throughout. Further, the molecule was classed as inactive in experiment [12]. The Potency was 0.166 µM (active) in experiment [1]; 0.0166 µM (active) in experiment [2]; 0.0935 µM (active) in experiment [18]; 0.001 µM (active) in experiment [13]; 0.0148 µM (active) in experiment [17]; 0.105 µM (active) in [7].

Consider `COc1cc([C@H]2Oc3cc([C@H]4Oc5cc(O)cc(O)c5C(=O)[C@H]4O)ccc3O[C@H]2CO)ccc1O`, for which the Potency in experiment [1] was 18.7 µM (active); in experiment [2], 13.2 µM (active); in [3], 14.8 µM (active); in [4], 16.6 µM (active); in experiment [16] it was 13.2 µM (active); in experiment [7] it was 9.35 µM (active). Besides, the Potency result in experiment [13], in [5] and in [14] was “inactive” in each case.

As to `NS(=O)(=O)c1ccc(Nc2nc(OCC3CCCCC3)c3[nH]cnc3n2)cc1`, the Potency entry in [9], in [10] and in experiment [11] was “inactive” each time. Further, the result in experiment [12] was inactive. The Potency in [2] was 16.6 µM (active); in [3] it was 23.5 µM (active); in experiment [18], 18.7 µM (active); in experiment [13], 16.6 µM (active); in [14], 18.7 µM (active); in experiment [19], 14.8 µM (active). For the same molecule, the Potency in experiment [15] is 26.4 µM (active); in experiment [17], 20.9 µM (active); in [6] it was 20.9 µM (active); in experiment [16], 3.32 µM (active).

Regarding `COc1c(C)c2c(c(O)c1CC=C(C)CCC(=O)OCCN1CCOCC1)C(=O)OC2`, the Potency is 5.26 µM (active) in experiment [1]; 0.372 µM (active) in experiment [18]; 1.18 µM (active) in [13]; 1.87 µM (active) in [16]; 3.32 µM (active) in experiment [8]. For the same molecule, the Potency entry in experiment [2], in [3] and in [5] was “inactive” throughout.

For the molecule `COc1cc(CNC(=O)CCCCC=CC(C)C)ccc1O`, the Potency entry in experiment [1], in experiment [2], in experiment [18], in experiment [4], in experiment [13] and in experiment [5] was “inactive” each time. Moreover, the Potency result in experiment [14], in experiment [15], in experiment [17] and in [8] was “inactive” throughout. In addition, the Potency in [3] is 10.5 µM (active).

Consider `O=c1[nH]c(=O)n([C@H]2C[C@@H](O)[C@@H](CO)O2)cc1I`, for which the Potency result in experiment [1], in experiment [2], in [3], in experiment [4], in experiment [5] and in experiment [7] was “inactive” throughout. The Potency entry in experiment [8] is “inactive”. Moreover, the Potency in [13] was 3.32 µM (active).

As for `CC1(C)OC2CC3C4CC(F)C5=CC(=O)C=CC5(C)C4C(O)CC3(C)[C@]2(C(=O)CO)O1` (stereo not given in full), the Potency entry in [1], in experiment [2], in [3], in [18], in experiment [5] and in experiment [17] was “inactive” throughout. Further, the Potency entry in experiment [16], in [7] and in [8] was “inactive” each time. Besides, the values for the Potency in experiment [4], in experiment [13] and in experiment [14] were 0.0209 µM (active), 0.0187 µM (active) and 0.0235 µM (active), respectively.

(Values after PubChem BioAssay (NCATS).)
